We go through 23 molecules from PubChem BioAssay.

The target of assay [1] is Tumor necrosis factor receptor superfamily member 10B (Homo sapiens) (UniProt O14763). Kind of assay: viability loss of caspase-8 NB7 cells with TRAIL – with/without TRAIL, luminescence panel, confirmation (AID 651596). To be noted: NB7 neuroblastoma + caspase-8, TRAIL sensitization, NB7 Caspase-8, with TRAIL, mean of runs, at 10 µM, stronger effect = higher value.
Test in assay [2]: as above
To be noted: NB7 neuroblastoma + caspase-8, without TRAIL, NB7 Caspase-8, without TRAIL, mean of runs, at 10 µM.

Assay [3] concerns the target Tumor necrosis factor receptor superfamily member 10B (Homo sapiens) (UniProt O14763). Kind of assay: compound enhancement of TRAIL-induced cell killing – NB7 cells plus caspase-8, luminescence, panel, dose response (AID 652002). The following applies: NB7 neuroblastoma +caspase-8, TRAIL sensitization, luminescence viability, NB7+Caspase-8, with TRAIL, run 1; at 12.5 µM (top of the series).

Assay [4] shares this target. The description is as above. The following applies: NB7 neuroblastoma +caspase-8, TRAIL sensitization, luminescence viability, NB7+Caspase-8, with TRAIL, run 2; at 12.5 µM (top of the series).
Test in assay [5]: as above
The following applies: NB7 neuroblastoma +caspase-8, no TRAIL, compound-alone cytotoxicity counter-screen, luminescence viability, NB7+Caspase-8, run 1; at 12.5 µM (top of the series) unless noted.

Test in assay [6]: as above
The following applies: NB7 neuroblastoma +caspase-8, no TRAIL, compound-alone cytotoxicity counter-screen, luminescence viability, NB7+Caspase-8, run 2; at 12.5 µM (top of the series) unless noted.

Chain of Tumor necrosis factor receptor superfamily member 10B (Homo sapiens) (O14763 whole entry, looked up): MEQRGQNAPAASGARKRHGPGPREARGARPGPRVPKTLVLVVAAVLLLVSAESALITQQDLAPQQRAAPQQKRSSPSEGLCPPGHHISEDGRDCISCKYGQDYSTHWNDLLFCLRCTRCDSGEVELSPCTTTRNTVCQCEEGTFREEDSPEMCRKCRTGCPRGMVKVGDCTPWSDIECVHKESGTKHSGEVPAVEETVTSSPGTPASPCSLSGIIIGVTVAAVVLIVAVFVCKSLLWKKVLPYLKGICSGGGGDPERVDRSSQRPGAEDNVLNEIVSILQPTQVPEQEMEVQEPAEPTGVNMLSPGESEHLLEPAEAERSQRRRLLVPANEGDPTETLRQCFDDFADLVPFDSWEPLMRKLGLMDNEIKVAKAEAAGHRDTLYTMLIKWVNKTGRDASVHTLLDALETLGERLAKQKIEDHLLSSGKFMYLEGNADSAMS

For the molecule `O=C(Nc1ccccc1)c1cc(C2CCCN(C(=O)C3CC3)C2)on1` (centres undefined), the activity in assay [1] stood at 48.6%; in assay [2], 32.4%.

With `CCC(=O)c1ccc(OCC(=O)OCC(=O)N2CCCc3ccccc32)cc1`, the activity is -9.15% in assay [1] and -14.8% in assay [2].

As to `COc1ccc(-c2ccc3sc4ccccc4c(=O)c3c2)cn1`, the activity in assay [1] amounted to 63.2%; in assay [2] it was 61.5%.

With `Cc1nc(-c2ccc(NC(=O)c3cccs3)cc2)cs1`, the activity came to 83.1% in assay [1] and 83.7% in assay [2].

On to `COc1ccc(-c2nnc(SCC(=O)c3[nH]c(C)c(C(C)=O)c3C)o2)cc1`, for which the activity in assay [1] was 54.1%; in assay [2], 53.9%. For the same molecule, the activity, % sensitization is -37% in assay [3], -7.9% in assay [4], -20.2% in assay [5] and -16.4% in assay [6].

Regarding `CCN1CCC(O)(/C=C/c2ccc(C(C)C)cc2)C(C(=O)/C=C/c2ccc(C(C)C)cc2)C1` (centres undefined), the values for the activity in assay [1] and in assay [2] were 87.8% and 82.8%, respectively.

For `OC(c1cc(-c2cccc(Cl)c2)nc2ccccc12)C1CCCCN1` (centres undefined), the activity in assay [1] worked out at 71.2%; in assay [2], 82.1%.

On to `Cc1cc2nc(-c3ccc(SCC(=O)Nc4nccs4)nc3)[nH]c2cc1C`, for which the values for the activity in assay [1] and in assay [2] were 58% and 46.6%, respectively. Further, the activity, % sensitization in assay [3] was 5.16%; in assay [4] it was 48.9%; in assay [5] it was -17.8%; in assay [6], 0.327%.

As to `CC(=O)CSc1ccc(-c2nc3ccccc3[nH]2)cn1`, the activity was 92.1% in assay [1] and 92.5% in assay [2].

As for `COc1ccc2nc(NC(=O)c3ccc([N+](=O)[O-])o3)sc2c1`, the activity in assay [1] was 37.6%; in assay [2], 77.8%.

As for `O=C(CSc1nnc(-c2csc3c2CCCC3)o1)Nc1ccccc1`, the activity in assay [1] was 76.4%; in assay [2], 76.5%.

Turning to `Cc1cccn2c(=O)c3cc(C(=O)NCCc4ccccc4)c(=N)n(Cc4ccco4)c3nc12`, the activity in assay [1] was found to be 19.5%; in assay [2] it was 5.95%.

On to `O=C(/C=C/c1ccco1)Nc1scc(-c2ccccc2)c1C(=O)O`, for which the activity in assay [1] worked out at 51.9%; in assay [2] it was 39.8%.

Regarding `COc1ccc(-c2cc(C(=O)N/N=C/c3cccnc3)c3ccccc3n2)cc1`, the activity in assay [1] came out at 45.5%; in assay [2], 40.8%. For the same molecule, the activity, % sensitization in assay [3] was 22.7%; in assay [4], 33.2%; in assay [5], 21.2%; in assay [6] it was 40.4%.

As for `O=C(Nc1ccc(C(=O)O)cc1)/C(=C\C=C\c1ccccc1)NC(=O)c1ccccc1Cl`, the activity in assay [1] was 63.6%; in assay [2] it was 53.1%. For the same molecule, the activity, % sensitization in assay [3] came out at 43.1%; in assay [4] it was 38.4%; in assay [5] it was 36.3%; in assay [6], 45.9%.

As to `COc1ccc(OC)c(NC(=O)c2cc(-c3cc(Cl)ccc3O)n[nH]2)c1`, the activity is 33.7% in assay [1] and 34.1% in assay [2].

In the case of `N/C(=N\OC(=O)c1ccccc1Cl)c1cccnc1`, the figures for the activity in assay [1] and in assay [2] were 67.2% and 70.6%, respectively.

As to `O=C(Nc1ccc2[nH]ccc2c1)c1cccs1`, the activity in assay [1] was determined as 64%; in assay [2] it was 52.9%. The activity, % sensitization came to 48.2% in assay [3], 52.7% in assay [4], 46.5% in assay [5] and 43.5% in assay [6].

As to `Cc1ccc(-c2nnc(-c3cccc4ccccc34)o2)cc1`, the values for the activity in assay [1] and in assay [2] were 58.2% and 44%, respectively.

`Cc1onc(C(=O)N2CCN(C(c3ccccc3)c3ccccc3)CC2)c1[N+](=O)[O-]`: the activity is 99.8% in assay [1] and 97% in assay [2].

In the case of `O=C(Nc1ccc(N2CCOCC2)cc1)c1csc(COCCO)n1`, the activity in assay [1] amounted to 54.5%; in assay [2] it was 59.1%.

For `COCCCn1c(C(=O)Nc2ccc3c(c2)OCO3)cc2c(=O)n3cccc(C)c3nc21`, the activity in assay [1] turned out to be 70.2%; in assay [2], 28.2%. Besides, the activity, % sensitization is -7.02% in assay [3], -8.71% in assay [4], -1.61% in assay [5] and -25.9% in assay [6].

Take `CC(C)(C)OC(=O)NCc1ccc(NC(=O)c2nc[nH]c2C(=O)N[C@@H](Cc2ccccc2)C(=O)OCc2ccccc2)cc1`: the activity in assay [1] turned out to be 63.8%; in assay [2] it was 11.5%. In addition, the activity, % sensitization in assay [3] is -11%; in assay [4], 1.84%; in assay [5], -8.6%; in assay [6] it was -21.5%.
